PubChem BioAssay (NCI)
Compounds without any hit were thinned out: in the full panel of roughly 79,000, 15% have a hit. Cut-off read from the data, not from the text of the source: active = growth inhibition above about 70%; inactive = the rest.

Assays:
[1] = NCI Yeast Anticancer Drug Screen. Data for the rad52 strain (AID 147);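 note: 0% = growth of vehicle-treated control cultures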; settings: S. cerevisiae rad52 mutant growth inhibition, hits give high values
Procedure, shortened: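 Read-out: growth inhibition versus vehicle-treated controls. Cells were a DNA repair-deficient yeast strain treated with compounds.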

[2] = NCI Yeast Anticancer Drug Screen. Data for the wt1 strain (AID 149);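 note: 0% = growth of vehicle-treated wt1 cultures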; settings: S. cerevisiae wt1 strain (SPY 50644) growth inhibition, hits give high values
Procedure, shortened: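 Readout: yeast growth inhibition, normalised to vehicle controls, in the wt1 strain exposed to test compounds.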

[3] = NCI Yeast Anticancer Drug Screen. Data for the rad50EPP+ strain (AID 151);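 note: 0% = growth of vehicle-treated control cultures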; settings: S. cerevisiae rad50 mutant strain, hits give high values
Procedure, shortened: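 Growth inhibition read against vehicle controls in rad50EPP+ yeast, a strain altered in DNA damage repair, after compound exposure.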

[4] = NCI Yeast Anticancer Drug Screen. Data for the rad50 strain (AID 155);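 note: 0% = growth of vehicle-only cultures of the same strain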; settings: S. cerevisiae rad50 strain growth inhibition, hits give high values
Procedure, shortened: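 Compounds were tested on a yeast strain with an engineered DNA damage repair alteration; the reported value is growth inhibition normalised to vehicle treatment.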

[5] = NCI Yeast Anticancer Drug Screen. Data for the mec2-1 strain (AID 157); settings: S. cerevisiae mec2-1 strain, hits give high values
Procedure, shortened: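 Yeast mec2-1 mutant treated with compound. Readout: growth inhibition vs vehicle controls.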

[6] = NCI Yeast Anticancer Drug Screen. Data for the rad14 strain (AID 159);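 note: 0% = growth of vehicle-treated control cultures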; settings: S. cerevisiae rad14 strain growth inhibition, hits give high values
Procedure, shortened: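 Compound-treated yeast with a defined DNA-repair lesion; growth inhibition normalised to vehicle-treated cultures.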

[7] = NCI Yeast Anticancer Drug Screen. Data for the sgs1 mgt1 strain (AID 161);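 note: 0% = growth of cultures given vehicle only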; settings: S. cerevisiae sgs1 mgt1 strain, hits give high values
Procedure, shortened: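 Test agents were incubated with a DNA-repair-mutant yeast strain. Growth was then read and compared against vehicle-treated controls.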

[8] = NCI Yeast Anticancer Drug Screen. Data for the CLN2oe strain (AID 163);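 note: 0% = growth of vehicle-only control cultures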; settings: S. cerevisiae CLN2oe strain, hits give high values
Procedure, shortened: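 Read-out: yeast growth inhibition, expressed relative to vehicle-only controls. The strain bears an engineered cell-cycle alteration.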

[9] = NCI Yeast Anticancer Drug Screen. Data for the cln2 rad14 strain (AID 165);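 note: 0% = growth equal to vehicle treated cultures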; settings: S. cerevisiae cln2 rad14 strain, hits give high values
Procedure, shortened: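 cln2 rad14 yeast strain; compound exposure; growth inhibition read vs vehicle controls.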

[10] = NCI Yeast Anticancer Drug Screen. Data for the wt2 strain (AID 169);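 note: 0% = growth of vehicle-treated yeast cultures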; settings: S. cerevisiae wt2 strain growth inhibition, hits give high values
Procedure, shortened: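 Read-out: growth inhibition versus vehicle-treated control cultures after compound exposure of the yeast strain.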

[11] = NCI Yeast Anticancer Drug Screen. Data for the sgs1 strain (AID 173);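 note: 0% = growth of vehicle-only control cultures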; settings: S. cerevisiae sgs1 mutant, hits give high values
Procedure, shortened: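 Read-out: yeast growth inhibition relative to vehicle controls, following compound exposure of a strain with a defined DNA repair/cell cycle alteration.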

[12] = NCI Yeast Anticancer Drug Screen. Data for the mlh1 rad18 strain (AID 175); settings: S. cerevisiae mlh1 rad18 strain growth inhibition, hits give high values
Procedure, shortened: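 Yeast w/ defined DNA-repair lesions; compound exposure; growth vs vehicle controls → % inhibition.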

[13] = at 5.0 µM (retest, dose inferred, filed as 0.5)
[14] = at 50.0 µM (retest, dose inferred, filed as 5.0)

Measured: growth inhibition

CN[C@@H]1C[C@H]2O[C@@](C)([C@@H]1OC)n1c3ccccc3c3c4c(c5c6ccccc6n2c5c31)C(=O)N[C@@H]4O
inactive: [1]; at 1.2 µM 11% | [1]; at 3.7 µM 35% | [1]; at 11.0 µM 22% | [1]; at 33.0 µM 24% | [1]; at 100.0 µM 38% | [2]; at 1.2 µM -24% | [2]; at 3.7 µM 16% | [2]; at 11.0 µM 15% | [2]; at 33.0 µM 7% | [2]; at 100.0 µM 8% | [3]; at 1.2 µM -23% | [3]; at 3.7 µM -18% | [3]; at 11.0 µM -9% | [3]; at 33.0 µM -11% | [3]; at 100.0 µM 21% | [4]; at 1.2 µM -34% | [4]; at 3.7 µM -41% | [4]; [13] -17% | [4]; at 11.0 µM -23% | [4]; at 33.0 µM -33% | [4]; [14] 6% | [4]; at 50.0 µM 50.4% | [4]; at 100.0 µM 2% | [5]; at 1.2 µM -53% | [5]; at 3.7 µM -44% | [5]; [13] -9% | [5]; at 11.0 µM -36% | [5]; at 33.0 µM -9% | [5]; [14] 30% | [5]; at 50.0 µM 35% | [5]; at 100.0 µM 19% | [6]; at 1.2 µM -31% | [6]; at 3.7 µM -34% | [6]; at 11.0 µM -31% | [6]; at 33.0 µM -9% | [6]; at 100.0 µM 67% | [7]; [13] -1% | [7]; [14] 24% | [7]; at 50.0 µM 16.4% | [8]; at 1.2 µM -8% | [8]; at 3.7 µM -8% | [8]; at 11.0 µM 5% | [8]; at 33.0 µM 12% | [8]; at 100.0 µM 20% | [9]; [13] 13% | [9]; [14] 38% | [9]; at 50.0 µM 22.4% | [10]; at 1.2 µM -36% | [10]; at 3.7 µM -16% | [10]; at 11.0 µM 15% | [10]; at 33.0 µM -21% | [10]; at 100.0 µM 21% | [11]; at 1.2 µM -1% | [11]; at 3.7 µM -5% | [11]; at 11.0 µM 1% | [11]; at 33.0 µM 8% | [11]; at 100.0 µM 43% | [12]; [13] 2% | [12]; [14] 31% | [12]; at 50.0 µM 25.7%
